Results published in the supplement of paper PMC11417369.
± gives the standard deviation of the averaged measurements. The full ranking holds about 25,000 sequences; the median of “ln(normalized median fluorescence intensity)” is about 10, and the highest 2% start at about 12. What follows is part of a selection rich in the highest values, with near analogues and random picks from the rest.

Each sequence was assayed on PfAP2-G AP2 domain (GST-tagged) (assay: gcPBM binding intensity (ln(normalized median fluorescence intensity)); higher = stronger DNA binding).
Procedure, shortened: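 Binding intensity is defined as the maximum Masliner-normalised natural-log median intensity across replicate spots for either probe orientation. It was measured on an Agilent 4 × 180k array of primer-extended double-stranded 36-bp intergenic genomic probes and negative controls, to which GST-tagged P. falciparum DNA-binding domains made in E. coli were applied for 1 h in 1× PBS with 1% milk, 0.2 mg/ml BSA, 0.5% salmon testes DNA and 0.03% Triton X-100. Detection was by Alexa488 anti-GST antibody and scanning at 488 nm.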

Row | Sequence | gcPBM binding intensity (ln)
1 | TCTTTTTAATTTATATGTACTTATATTAATTATAAG [XGTACX_site7524] | 11.4 ± 0.97
2 | ATATATACCTAAGACACACACATATAGATTTATATA [CACACA_site6498] | 9.97 ± 0.028
3 | ATATATATACTGTGTACACACATATGTATTTATATA [CACACA_site4600] | 11.6 ± 0.78
4 | TTTATATATTTTAGGAGTACATTAAATTATACCTTA [XGTACX_site5600] | 11.5 ± 0.89
5 | ATATATATATAATTTGTACACACAAATATGCATATA [CACACA_site9136] | 11.3 ± 0.88
6 | CAACATTTATATTTTACACACATCATTTAAGCGCTT [CACACA_site992] | 10.09 ± 0.078
7 | TTTAAAAATTAATTCTGTACACATTTTTATTATATT [XGTACX_site4212] | 11.5 ± 0.81
8 | ATTTTATTTTTGTGCACACTGATAAATTGAAAAGAG [CACACA_site2948] | 10.8 ± 0.57
9 | TTTTTTTTTTTCTTTTGTACGTATAAAATTATATAA [XGTACX_site2453] | 11.5 ± 0.66
10 | AATTTGTTATGTATATGTACATAAATAGATATATGA [XGTACX_site3930] | 11.2 ± 0.7
11 | TTCTTTTTCCAATTTGCACACCACAAAATTATATAT [CACACA_site2909] | 10.5 ± 0.28
12 | TTATACATATTTATATGTACGTAATATAATATTAAT [XGTACX_site6520] | 11.3 ± 0.91
13 | TAAAGAAAAAAATGTTGTACTTTATGAAACATATTT [XGTACX_site412] | 11.2 ± 0.79
14 | TTAGCTACACGCTAATGTACACAAATACAAAGAAAA [XGTACX_site3993] | 11.4 ± 0.71
15 | ATAATTATAAAATAAACACACATATATATTTATATG [CACACA_site440] | 9.98 ± 0.16
16 | TATAATATTCCTTTTTAACACACATATGAACAAATA [CACACA_site7932] | 10.1 ± 0.18
17 | GCTTAATACAGAATAACACACAAAATAAATAAATAA [CACACA_site4041] | 10 ± 0.12
18 | TTTTTAATCCTTTGCGCATGTAAAATTATATATTTT [TGCATGCA_site306] | 10.1 ± 0.11
19 | GTAAAAAAAAAAAAAAGTACATTATACATATATTTA [XGTACX_site5447] | 11.3 ± 0.81
20 | TTTCATTTTAGAAGTACACACAAAAAATAAAATAAT [CACACA_site2141] | 11.6 ± 0.92
21 | TATATATATATATATGCATGTACATATATTTGTTAT [TGCATGCA_site379] | 11.1 ± 0.42
22 | TTATATTTATATATTTGTACGTATGTATATAATTCA [XGTACX_site2993] | 11.4 ± 0.97
23 | AACAATGTTGTACATACACACACACTAATAAAAAAT [CACACA_site8758] | 11.4 ± 0.95

Row | Sequence | gcPBM binding intensity (ln)
24 | TTTTTTATGAGGTGGTGTACTTTTTTTTTTTTCTTT [XGTACX_site8550] | 11.7 ± 0.97
25 | ATAAAAATAATATCATGTACATATGTGTATTGTATT [XGTACX_site1768] | 11 ± 0.49
26 | GACATATTCCCCCCCACACACACACCCACATACATA [CACACA_site2302] | 11.8 ± 0.71
27 | TATACAATATAAAATACACACGCACCCAAAAAAAAA [CACACA_site9174] | 10.6 ± 0.4
28 | GCACCAAAAAAAAGACGTACAGTTATATTAAAATAG [XGTACX_site8926] | 11.7 ± 1
29 | TTCAATATACATATGTGTACTAAAATAAATAGAAAA [XGTACX_site5708] | 11.3 ± 0.83
30 | AAGTATAAATTAAAATGTACTTATAAAAAAAAAGAA [XGTACX_site7028] | 11.2 ± 0.72
31 | AATACAATAAAAAAAAGTACACATGTATAAAAAATT [XGTACX_site8270] | 11.6 ± 0.8
32 | TTTATACACAAAAAATGTACATATATATAATGAATT [XGTACX_site1195] | 11.2 ± 0.72
33 | CTTTAAACCCTGAACACACACAAATACACCCAAAAA [CACACA_site4297] | 10.7 ± 0.54
34 | GAATGTCTAATTTTGATGCACACTTTTGTGCAATTA [CACACA_site2902] | 10.2 ± 0.24
35 | ATGTGATATAAGTACACACACATATGTATATAGAAT [CACACA_site1823] | 11.5 ± 1.1
36 | ATTAGAGAATCGTAACCCAAATGAACATACTTAAAT [GTGCAC_negctrl_site363] | 10.04 ± 0.035
37 | AAATGTATAATTTTTTAATACACTTATTTAAAATAA [CACACA_negctrl_site797] | 10.1 ± 0.2
38 | TATTTCTGATTATTTTGTACACATTATATATAATGC [XGTACX_site6990] | 11.2 ± 0.83
39 | TATGTATGCCTGTTTTGTACTTAAGAAAATGTTGCT [XGTACX_site8443] | 11 ± 0.57
40 | AATATATAAATTGACACACACATATATACATATATA [CACACA_site1213] | 10.1 ± 0.11
41 | TATAAATTTTTATTTACATGCAGTTATTATTTCCAT [TGCATGCA_site41] | 10 ± 0.18
42 | TATTTGTGCCAAAAATGAAAAAGTTTGTATAAAACC [CACACA_negctrl_site1406] | 10.1 ± 0.17
43 | TACCTAAATAAATGGACACACACATATATATATATA [CACACA_site8407] | 10.8 ± 0.53
44 | TTGTTTAAGTCACGAACACACATATATCATCAATTT [CACACA_site986] | 10.11 ± 0.071
45 | AAAGAAGGGGGGGGAAAAAAAAATAAAAGAGGAAAA [XGTACX_negctrl_site92] | 11 ± 0.77
